# Bioassay records: PubChem, NMMLSC
# MEP2 TOR yeast: modulators of TOR pathway MEP2-GFP in S. cerevisiae; actives 0.51% (n = 330,000); S. cerevisiae MEP2-GFP strain, flow cytometry GFP, 3 h; 100% = DMSO control level; AID 2016; GFP response vs DMSO, % at 10 µM;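 active = GFP response versus DMSO above a set limit, roughly screen mean plus 3 SD, cut at about 180% in these data; inconclusive = fewer than 70 cells counted for a yeast strain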;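 note: median GFP fluorescence of the barcode-gated MEP2-GFP cells per well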
# CIT2-GFP yeast: yeast TOR pathway CIT2-GFP modulation. S. cerevisiae CIT2-GFP strain, flow cytometry, 3 h; 100 means same as DMSO wells. GFP response vs DMSO, % at 10 µM. actives 0.065% (n = 320,000). AID 2029;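 active = GFP response relative to DMSO above a set limit, near the screen mean plus 3 SD, cut at about 150% in these data; inconclusive = Fewer than 70 cells measured for a yeast strain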;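 note: ratio of well median GFP fluorescence to mean of DMSO wells on the plate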
# LAP4-GFP MLPCN: yeast TOR pathway LAP4-GFP modulation; S. cerevisiae LAP4-GFP multiplex, flow cytometry GFP, 3 h; median GFP as percent of DMSO wells; GFP response vs DMSO, % at 10 µM; actives 0.34% (n = 320,000);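 active = GFP response vs DMSO above a set limit, about the screen mean plus 3 SD, cut at about 150% in these data; inconclusive = under 70 cell events counted for the yeast strain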
# RPL19A-GFP yeast: yeast TOR pathway RPL19A-GFP modulation. S. cerevisiae RPL19A-GFP strain, flow cytometry, 3 h; hits give low values. percent response vs DMSO, % at 10 µM. actives 0.3% (n = 330,000);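 active = percent response vs DMSO below 50%; inconclusive = fewer than 70 events counted for the yeast strain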;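 note: median channel GFP fluorescence of the barcoded RPL19A-GFP strain; ratio of sample median GFP to plate DMSO average so 100% = DMSO; lower means less RPL19A-GFP as with rapamycin TOR inhibition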
# AGP1-GFP MLPCN: alters AGP1-GFP fluorescence in TOR pathway yeast screen; actives 0.02% (n = 320,000); GFP response vs DMSO, % at 10 µM; S. cerevisiae AGP1-GFP multiplex flow cytometry, 3 h; GFP as percent of DMSO wells;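 active = GFP response relative to DMSO above a set limit, near screen average plus 3 SD, cut at about 150% in these data; inconclusive = fewer than 70 cells counted for the yeast strain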;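 note: median GFP channel fluorescence of the gated AGP1 strain per well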
# LAP4-GFP pick2: second confirmation of modulators of TOR reporter LAP4-GFP in yeast | actives 20% (n = 590) | shares compounds with LAP4-GFP MLPCN | GFP response vs DMSO, % at 10 µM | AID 2621 | S. cerevisiae LAP4-GFP strain, flow cytometry GFP, 3 h;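 active = GFP signal as percent of the solvent control above about 150%, meaning raised reporter expression, limit read from the data; inconclusive = fewer than 70 cells counted in the well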;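 note: ratio of well median GFP fluorescence to plate DMSO mean so 100% = DMSO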
# MEP2-GFP pick2: yeast MEP2-GFP modulation, second cherry pick. shares compounds with LAP4-GFP MLPCN. S. cerevisiae MEP2-GFP strain, flow cytometry GFP, 3 h. GFP response vs DMSO, % at 10 µM. actives 10% (n = 590);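 active = GFP signal above 150% of the solvent control wells, that is a rise of more than half; inconclusive = fewer than 70 yeast cells counted in the well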;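 note: median channel GFP fluorescence of all gated yeast cells per well; ratio of median GFP to plate DMSO average so 100% = DMSO level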
# RPL19A GFP CP2: second confirmation of modulators of TOR reporter RPL19A-GFP in yeast | shares compounds with LAP4-GFP MLPCN | S. cerevisiae RPL19A-GFP strain, flow cytometry GFP, 3 h; hits give low values; 100% means same as DMSO wells | GFP response vs DMSO, % at 10 µM | actives 3% (n = 590);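 active = under 65% GFP response relative to DMSO; inconclusive = yeast strain with under 70 measured events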;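 note: median GFP channel fluorescence per well over the all cells gate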
# CIT2 GFP CP2: second confirmation of modulators of TOR reporter CIT2-GFP in yeast. shares compounds with LAP4-GFP MLPCN. S. cerevisiae CIT2-GFP strain, flow cytometry GFP, 3 h; DMSO control wells read 100%. GFP response vs DMSO, % at 10 µM. actives 8% (n = 590);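 active = GFP response vs DMSO above about 150%, limit read from the data; inconclusive = fewer than 70 events counted for a yeast strain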;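 note: median green fluorescence per well over all gated yeast cells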
# AGP1 GFP CP2: yeast AGP1-GFP TOR reporter modulation, second cherry pick | shares compounds with LAP4-GFP MLPCN | S. cerevisiae AGP1-GFP strain, flow cytometry GFP, 3 h | percent response vs DMSO, % at 10 µM | 590 tested, under 10 active | AID 2643;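 active = over 150 percent of DMSO response; inconclusive = yeast strain measured with under 70 events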;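 note: median GFP channel fluorescence over all cells without mother daughter split; sample median GFP divided by mean DMSO control so 100% equals DMSO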
# Yeast autofluor: counter-screen for compound autofluorescence in yeast s288c cells; shares compounds with LAP4-GFP MLPCN; S. cerevisiae s288c, 520 nm autofluorescence, flow cytometry, 3 h; hits give high values; zero means same as solvent-only cells; fluorescence change (kMESF span) at 33 µM; 610 tested, under 10 active; AID 2757;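 active = fluorescence span over the dose series, or activity score, above about 33, limit read from the data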
# Yeast autofl DR: counter-screen for autofluorescence of TOR hits in yeast s288c | S. cerevisiae s288c parental, compound autofluorescence, flow cytometry, 3 h | fluorescence change (span) at 33 µM | 110 tested, under 10 active | shares compounds with LAP4-GFP MLPCN;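 active = fluorescence change span, or the activity score built from it, above 25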
# TORC1 bypass gr: stops wildtype yeast growth while TORC1 bypass cells still grow. shares compounds with LAP4-GFP MLPCN. S. cerevisiae BY4741 spot growth rating, 48-72 h; hits give low values. growth rating (0-3) at 30 µM. 120 tested, under 10 active. AID 504456;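 active = growth rating at most 1 for wild type yeast while the TORC1 bypass strain still grows fully, rated 3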
# Starred values were filed as active, the others as inactive; ? = inconclusive; / = no result shown; ! = a repeat was not active. Compounds with a hit are over-represented: about 0.92% of the library has one in this group of screens.
SMILES,MEP2 TOR yeast,CIT2-GFP yeast,LAP4-GFP MLPCN,RPL19A-GFP yeast,AGP1-GFP MLPCN,LAP4-GFP pick2,MEP2-GFP pick2,RPL19A GFP CP2,CIT2 GFP CP2,AGP1 GFP CP2,Yeast autofluor,others
CCN(CC(=O)NC(C)(C)C)C(=O)COc1c(Cl)cc(Cl)c2ccc(C)nc12,97,81,227*,87,86,/,/,/,/,/,1,
CC1Cc2ccccc2N1S(=O)(=O)c1cccc(C(=O)NCCCn2ccnc2)c1 (stereo unspecified),94,88,100,97,103,/,/,/,/,/,/,
Nc1nc(Nc2ccccc2)nc(Nc2cccc(F)c2)c1[N+](=O)[O-],/,/,/,/,/,/,/,/,/,/,/,Yeast autofl DR=0.26;TORC1 bypass gr=3
O=C(CNC(=S)N(Cc1ccccc1)Cc1ccccc1F)NCCc1ccc(Cl)cc1,135,93,97,60,70,103,100,98,100,104,/,
N#Cc1ccc(N=c2ssnc2Cl)cc1,92,102,158*!,94,87,125,115,96,123,96,1.4,
Cc1noc(C)c1COc1ccc(C(=O)N2CCN(S(=O)(=O)c3cccc(F)c3)CC2)cc1,104,89,104,100,97,/,/,/,/,/,/,
O=C1c2cccc3c([N+](=O)[O-])ccc(c23)C(=O)N1CCc1ccccn1,167,123,152*,96,88,/,/,/,/,/,12,
Cc1nn(CC(=O)N2CCN(C)CC2)c(=O)c2c1sc1ccccc12,101,104,98,100,98,/,/,/,/,/,/,
COc1ccccc1N=Nc1ccc(O)c2ncccc12,118,149,249*,98,92,/,/,/,/,/,1.2,
Cc1ccc(S(=O)(=O)c2ccc([N+](=O)[O-])cn2)cc1,100,84,146,77,95,/,/,/,/,/,0.92,Yeast autofl DR=0.57;TORC1 bypass gr=3
COc1ccccc1CNC(=O)CCS(=O)(=O)c1ccc(Cl)cc1,103,92,108,105,107,/,/,/,/,/,/,
CCN(C(=O)Cn1c(=O)oc2cc(S(=O)(=O)N3CCCC3)ccc21)c1ccc(OC)cc1,504*,103,114,95,99,100,100,100,97,100,/,
COc1ccc([C@@]2(C(C)C)ON(c3ccccc3C(F)(F)F)C2=O)cc1,93,104,106,96,97,118,106,104,106,97,-0.2,
Cc1ccc2[nH]c(C(=O)NN=C3CCCCC3)c(-c3ccccc3)c2c1,106,122,108,107,89,/,/,/,/,/,/,
CC(C)c1ccc(NC(=O)c2snc3ccc(Cl)cc23)cc1,103,104,92,106,99,/,/,/,/,/,/,
COc1ccc([C@]2(C(C)C)ON(c3ccccc3C(F)(F)F)C2=O)cc1,95,92,107,96,94,114,106,101,114,108,-0.1,
O=C(Nc1ccccc1)N1CCCC(c2nc(-c3cccs3)no2)C1 (stereo unspecified),104,98,121,96,99,/,/,/,/,/,/,
CCSc1ccc(-c2nn(-c3ccccc3)cc2/C=C(/C#N)C(=O)NC)cc1,171,82,74,60,68,92,94,102,110,95,/,
O=c1oc(-c2ccccc2F)nc2c1cnn2-c1ccccc1,103,96,103,99,101,/,/,/,/,/,/,
O=C(c1nc[nH]c1C(=O)N1CCN(c2ccccc2)CC1)N1CCN(c2ccccc2)CC1,93,99,101,94,98,/,/,/,/,/,/,
CC(Oc1cc2oc(=O)c3c(c2cc1Cl)CCC3)C(=O)NCCN1CCOCC1 (stereo unspecified),142,108,90,58,24,99,106,101,105,103,-0.1,
COC(=O)c1ccccc1NC(=O)c1cc(-c2cccs2)on1,98,98,107,97,97,/,/,/,/,/,/,
O=c1oc2cc(Oc3c([N+](=O)[O-])cc(C(F)(F)F)cc3[N+](=O)[O-])ccc2c2c1CCCC2,91,76,294*,70,86,/,/,/,/,/,0,
N/C(Cc1ccc(Cl)c(Cl)c1)=N\OC(=O)c1cccs1,115,111,219*,86,63,/,/,/,/,/,1,
O=C(Nc1ccccc1)ON=C1CCCC1,101,130,117,103,68,106,107,108,129,61,0.2,
SMILES,MEP2 TOR yeast,CIT2-GFP yeast,LAP4-GFP MLPCN,RPL19A-GFP yeast,AGP1-GFP MLPCN,LAP4-GFP pick2,MEP2-GFP pick2,RPL19A GFP CP2,CIT2 GFP CP2,AGP1 GFP CP2,Yeast autofluor,others
CCN(CC)C(=O)c1sc(NC(=O)c2cccs2)c(C#N)c1C,105,103,106,101,100,/,/,/,/,/,/,
CN(C)NC(=S)Nc1ccc(S(=O)(=O)N2CCCCC2)cc1,100,87,97,65,66,107,108,100,113,100,-0.1,
COCCNc1nc(C)cc(-c2cc(C(=O)NC3CCCC3)on2)n1,82,88,134,88,82,/,/,/,/,/,/,
CC(C)NC(=O)c1onc(CSc2ccc(Cl)cc2)c1C(=O)NC(C)C,89,88,127,94,83,/,/,/,/,/,/,
Cc1cc(C)c(NC(=O)c2ccc3c(c2)CCN3S(C)(=O)=O)c(C)c1,112,104,96,103,104,/,/,/,/,/,/,
COC(=O)Cc1csc(NC(=O)CSc2nncn2C)n1,106,82,169*,88,109,131,100,100,110,99,/,
CCCCc1ccc(NC(=O)CC(C)=O)cc1,110,103,110,107,103,143,175*,107,152*,101,0,
Clc1cc(Cl)cc(Nc2cc(NC3CCCCC3)nc(NCc3ccccc3)n2)c1,/,/,/,/,/,/,/,/,/,/,/,Yeast autofl DR=0.37;TORC1 bypass gr=3
